In the library only some 3.7% were active in any assay of this set; here they are far more common.
BoNT A protease – BoNT/A light chain protease inhibitors, primary screen, biochemical, flow cytometry, MLPCN library; Botulinum neurotoxin type A light chain protease (Clostridium botulinum A str. ATCC 3502); multiplex microsphere protease substrate cleavage; inhibition, % at 10 µM; actives 0.17% (n = 360,000); AID 588499, 2011; further: plate controls were buffer without enzyme for full effect and enzyme alone for no effect
MazF activator – activators of E. coli MazEF toxin-antitoxin RNase, primary screen, biochemical, fluorescence, uHTS; actives 0.32% (n = 350,000); AID 504720, 2011; activation, % at 20 µM; Endoribonuclease toxin MazF (Escherichia coli (strain K12)), P0AE70; FAM/BHQ RNA-DNA oligo cleavage fluorescence, 5 h; in the data active means activation above about 50%
Target sequence (P0AE70 whole entry, looked up): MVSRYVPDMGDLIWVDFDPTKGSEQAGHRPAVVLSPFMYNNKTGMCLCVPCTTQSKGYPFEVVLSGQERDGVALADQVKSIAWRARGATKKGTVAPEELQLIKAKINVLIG
Bead autofluor – counter-screen for toxin protease inhibitors: compound fluorescence; compound autofluorescence counterscreen, microsphere flow cytometry; stronger effect = higher value; fluorescence intensity (test concentration not listed); actives 3.1% (n = 360,000); in the data active means fluorescence intensity above about 16000; inconclusive means no clear call, values can overlap the other calls
Anthrax LF inh2 – Bacillus anthracis LF protease inhibitors, primary screen, biochemical, multiplex microsphere, MLPCN library. AID 588501, 2011. actives 0.12% (n = 360,000). Lethal factor (Bacillus anthracis), P15917. multiplex microsphere protease cleavage assay. inhibition, % at 10 µM; further: plate controls were buffer without enzyme for full effect and enzyme alone for no effect
BoNT-F LC inh – BoNT/F light chain protease inhibitors, primary screen, biochemical, flow cytometry, MLPCN library. actives 0.22% (n = 360,000). Multiplex microsphere protease cleavage assay. Botulinum neurotoxin type F light chain protease (Clostridium botulinum). inhibition, % at 10 µM; in the data active means inhibition above about 35%, passing the limit was not always enough; inconclusive means no clear call, values can overlap the other calls; further: plate controls were buffer without enzyme for full effect and enzyme alone for no effect
An asterisk follows results filed as active; ? = inconclusive; / = no result shown. Unless noted, no stated cut-off is given here; in the data, active means inhibition above about 30%; inconclusive means no clear call, values can overlap the other calls; inactive means below that.

SMILES	BoNT A protease	MazF activator	Bead autofluor	Anthrax LF inh2	BoNT-F LC inh
COc1ccc(NC2c3ncccc3C(=O)N2Cc2ccccc2)c(OC)c1 (centres undefined)	-2	0	8556	-8	-49
Cc1nc(N)c(C#N)c(-c2cccnc2)c1-c1ccccc1	1	-3	3473	-23	7
Cc1cc2cc(CN(Cc3ccc4c(c3)OCO4)C(=O)c3cnccn3)c3nnnn3c2cc1C	-2	3	3303	-6	-18
CCOC(=O)c1c(NC(=S)Nc2ccccc2)sc2c1CCN(CC)C2	18	51*	9132	31*	2
COc1ccc(C(=O)NCCCC2CCCC2)cc1OC1CCN(C(C)C)CC1	0	16	3987	4	-5
O=C(NCCCn1ccnc1)Nc1ccc(Cl)c(Cl)c1	-3	0	10262	0	-15
CCSc1nnc([C@@H](N)Cc2c[nH]c3ccccc23)o1	-1	2	9078	-10	-16
CCCc1nc2ccc(C)cn2c1Cc1cccc(Cl)c1	1	/	6197	4	0
CCN(CC)S(=O)(=O)c1cccc(NC(=O)COC(=O)c2ccc(Br)o2)c1	0	1	3342	1	-4
O=C(CCN1C(=O)/C(=C\c2ccccc2)SC1=S)NNC(=O)c1ccncc1	6	-20	3438	?	-4
COc1cc(-c2nn3c(Cc4ccccc4)nnc3s2)cc(OC)c1OC	2	-1	22616*	-6	3
O=C(OCC(=O)N1CCc2ccccc21)c1ccc(Cl)nc1	0	7	23913*	1	-2
CN(C)CCN=Cc1c(O)n(-c2ccc(S(=O)(=O)N3CCOCC3)cc2)c(=O)c2ccccc12	-4	2	5093	1	-5
Cc1cc(=O)[nH]c(NC(=O)Cc2ccccc2)n1	0	7	3914	0	-4
CCC(Oc1ccc(C)c(C)c1)C(=O)O (centres undefined)	0	5	16400*	4	-1
CCCc1ccc(OCc2ccc(C(=O)N3CCN(c4ccccn4)CC3)o2)c(OC)c1	?	-9	23006*	-3	0
CCOc1ccc(CCNC(=O)C2CCCN(S(=O)(=O)N3CCCCC3)C2)cc1OCC (centres undefined)	0	/	5326	-12	0
CN(C)c1nc(N)nc(CSc2nnnn2-c2ccc(F)cc2)n1	0	6	23095*	1	2
CCCN(CCC)CCSc1nc(O)c(C(C)C)c(=O)[nH]1	?	3	18038*	-14	5
Clc1cccc(-c2nc(-c3ccc(-c4nn[nH]n4)cc3)no2)c1	0	-2	4349	-2	-3
O=C(CCN1C(=O)/C(=C\C=C\c2ccccc2)SC1=S)Nc1ccc(C(=O)O)cc1	18	-15	4578	9	24
O=C1c2cccc(OCC(=O)N3N=C(c4cccs4)CC3c3ccc(F)cc3)c2CCN1Cc1cccnc1 (centres undefined)	0	4	2525	-3	-1
COc1cc2nc(SCC(=O)NCc3ccco3)n(Cc3ccc(Cl)cc3)c(=O)c2cc1OC	?	-12	23649*	-2	-2
CCOc1ccc(CCNC(=O)COn2nnc3ccc(S(=O)(=O)N4CCOCC4)cc32)cc1OCC	1	3	?	-5	?
COc1ccc(S(=O)(=O)Nc2ccc3c(c2)C(=O)N([C@H](C)CO)C[C@H](C)[C@@H](CN(C)C(=O)Nc2ccc4c(c2)OCO4)O3)cc1	0	4	4335	0	-8
SMILES	BoNT A protease	MazF activator	Bead autofluor	Anthrax LF inh2	BoNT-F LC inh
CCOC(=O)N1CCC(NC(=O)C2CCN(c3ccc(N4CCOCC4)nn3)CC2)CC1	-1	3	23805*	-2	0
O=C(NCc1cccnc1)c1noc2c1CCCC2	4	2	21847*	-9	2
Cc1ccc(OCC(=O)NN=C2c3ccccc3-c3ccccc32)cc1	-1	39	23454*	1	0
COc1cc2c(cc1OC)CN(CC(=O)Nc1ccc(C)cc1)CC2	0	-3	20583*	-2	-2
Cc1ccc2c(c1)N(C(C)C(=O)NCCc1ccccc1)C(=O)CO2 (centres undefined)	?	-6	20536*	-1	-3
Cc1ccc2[nH]c(CCN(C)C)c(CN3CCOCC3)c2c1	-1	1	3939	-4	-7
O=C(CSc1ccccn1)N1CCN(c2ccc(Cl)cc2)CC1	?	2	21847*	-1	3
Clc1cccc(-c2nc(NCc3cccnc3)c3ccccc3n2)c1	14	0	17205*	-14	14
C/C=C/c1cccc(-c2nc(C(=O)N3CCN(C)CC3)cc3c2[C@@H](CCO)N(C(=O)NC(C)C)C3)c1	-1	/	5893	-2	-12
Oc1ccc(C=NN=C2c3ccccc3-c3ccccc32)c(O)c1	0	-1	3699	-6	-2
O=C(Oc1ccc2c(=O)c(Oc3ccc4ccccc4c3)coc2c1)c1cncc(Br)c1	0	-11	4480	1	36*
Cc1ccc(NS(=O)(=O)c2ccc(C)c(C(=O)Nc3ccc(S(=O)(=O)Nc4onc(C)c4C)cc3)c2)cc1	0	-2	3598	-6	2
Cc1nn(C)cc1CNC(=O)c1ccccc1Br	?	-1	16520*	-2	2
Cc1ccc(C(=O)OCC(=O)Nc2ccccc2)cc1NC(=O)c1ccco1	-1	3	17209*	-4	0
COc1ccc(-n2cccc2C=O)cc1OC	?	8	22117*	-2	-2
CCc1ccc(N/C(SC)=C(/C#N)C(N)=O)cc1	0	-9	11041	-2	-4
O=C(COC(=O)c1cc[n+]([O-])cc1)Nc1ccc(Cl)cc1Cl	-2	-2	5779	1	-7
CC(=O)NC(C)(c1ccccc1)c1nc(-c2cncnc2)cs1 (centres undefined)	-1	/	2985	-7	1
Cc1cc(C(=O)NCc2ccccc2Br)no1	?	-2	21781*	-1	-3
Cc1cc(N2CCOCC2)cc(C)[n+]1[O-]	-1	2	16435*	-4	0
O=C(NCc1ccccc1)c1cc(C2CCCCN2C(=O)OCCF)on1 (centres undefined)	0	/	3606	0	-2
COc1ccc(-c2nnc3ccc(SCC(=O)NCC4CCCO4)nn23)cc1 (centres undefined)	-6	0	25334*	-2	-11
Cc1nc(-c2ccccc2)cs1	3	-1	21622*	-1	4
Cc1ccc(-c2csc3nnc(SCC(=O)Nc4nsc(-c5ccccc5)n4)n23)cc1	?	-29	21990*	-1	4
COC(=O)Nc1nnc(COc2ccccc2)s1	1	-7	3734	?	-9
O=C1CCN(c2ccccc2)N1	0	-19	3939	-3	2

Compound activity (PubChem BioAssay)
